Results on 27 molecules are retold here after PubChem BioAssay (EPA / NIEHS).

Values joined by “and” are separate entries in the source; they are usually repeats but may differ in a detail not shown here. Equal entries are not always repeated. Active and inactive are the calls of the source. Rule for the calls: active = hit-call score of the fitted dose curve at least 0.9, where 1 is the maximum; inactive = score below 0.9.

The term AC50 denotes the concentration at which the activity in the assay is half-maximal.

Read-out in the assay: Urokinase-type plasminogen activator receptor (uPAR), PLAUR (gene 5329)
As to the kind of experiment: BSK_BE3C_uPAR: BioMAP Diversity Plus: BE3C Assay for Urokinase-type plasminogen activator receptor (uPAR) Biomarker Activity (AID 2283039).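 For outcome: cells exposed to compound for one day before measurement.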 The settings on record: primary human bronchial epithelial cells; actives raise or lower the signal. On the procedure: BSK_BE3C is a cell-based, multiplexed-readout assay that uses bronchial epithelial cell, a human lung primary cell, with measurements taken at 24 hours after chemical dosing in a 96-well plate.BSK_BE3CAR is an assay component measured in the BSK_BE3C assay. It measures uPAR antibody related to regulation of gene expression using ELISA technology.Data from the assay component BSK_BE3CAR was analyzed into 1 assay endpoint. This assay endpoint, BSK_BE3CAR, was analyzed with bidirectional fitting relative to DMSO as the negative control and baseline of activity. Using a type of binding reporter, gain or loss-of-signal activity can be used to understand changes in the signaling as they relate to the gene PLAUR. Furthermore, this assay endpoint can be referred to as a primary readout, because this assay has produced multiple assay endpoints where this one serves a signaling function. To generalize the intended target to other relatable targets, this assay endpoint is annotated to the cytokine intended target family, where the subfamily is plasmogen activator.
The levels of cell surface (or secreted, indicated by the prefix "s") biomarker endpoints were measured by ELISA. Overt cytotoxicity to cells in confluent adherent cultures (all systems other than the BT system) was assessed by measuring total protein levels using sulforhodamine B (SRB) staining in parallel cultures at the time of biomarker measurements, indicated as SRB endpoints. For proliferation assays for adherent cell types, individual cell types are cultured at sub-confluence and relative cell numbers quantified by SRB staining at time points optimized for each system (48 h: 3C and CASM3C systems; 72 h: BT and HDF3CGF systems; 96 h: SAg system). SRB was performed by staining cells with 0.1% SRB after fixation with 10% TCA and reading wells at 560 nm.Viability and proliferation of PBMC (T cells) was quantified by Alamar Blue reduction for the SAg and BT systems. For PBMC viability (referred to as PBMC Cytotoxicity within the assay endpoint names), cells were plated (75,000/well in a 96-well plate) and then chemical samples added for 1 h before addition of activators, SEB and TSST-1 (20 ng/mL final concentration each). Cells were incubated for 90 h. Then, Alamar Blue (20 uL/well) (Invitrogen, Cat DAL1100) was added for 6 h, and the plates were read with a fluorescence microplate reader at 546/580 nm (excitation/emission). For PBMC proliferation, cells were plated and activated as above but incubated for only 16 h prior to addition of Alamar Blue. Plates were read after 6 h.
Take `CN(C)c1ccc(C(c2ccccc2)c2ccc(N(C)C)cc2)cc1`: the result was inactive.

In the case of `OC(C(F)(F)F)(C(F)(F)F)C(O)(C(F)(F)F)C(F)(F)F`, the AC50 was 14.4 µM (active) and 13.8 µM (active).

With `COc1ccccc1Oc1c(NS(=O)(=O)c2ccc(C(C)(C)C)cc2)nc(-c2ncccn2)nc1OCCO`, the outcome was inactive.

Regarding `Cc1cccnc1`, the result was inactive.

With `C1CN(CCOCCN2CCOCC2)CCO1`, the result was inactive.

`Oc1cccc2ccccc12`: the outcome was inactive.

Take `Sc1nc2ccccc2s1`: the outcome was inactive.

As for `CCCCCCCCCCCCCCCCCC[N+](C)(C)C`, the outcome was inactive.

Turning to `COC(=O)/C=C\C(=O)OC`, the outcome was inactive.

Take `CN(C)Cc1cc(C(C)(C)C)c(O)c(C(C)(C)C)c1`: the result was inactive.

On to `CCCCCCCCCC/C=C/C1CC(=O)OC1=O` (configuration not stated), for which the result was inactive.

`CCCCC(CC)COC(=O)C=Cc1ccc(OC)cc1` (configuration not stated): the outcome was inactive.

Turning to `Cc1c(C(N)=O)cc([N+](=O)[O-])cc1[N+](=O)[O-]`, the outcome was inactive.

For the molecule `Cc1cc(-n2nc3ccc(Cl)cc3n2)c(O)c(C(C)(C)C)c1`, the outcome was inactive.

For the molecule `CCCCCCC(O)CCCCCCCCCCC(=O)OC` (configuration not stated), the outcome was inactive.

For `O=[N+]([O-])c1cc(S(=O)(=O)Nc2ccccc2)ccc1Nc1ccccc1`, the AC50 was 32.4 µM (active) and 31.6 µM (active).

With `CCC(C)=NO`, the result was inactive.

With `CC[N+](CC)(CC(=O)Nc1c(C)cccc1C)Cc1ccccc1` (tested in a mixture with another compound), the result was inactive.

For `CCC[Si](OC(C)=O)(OC(C)=O)OC(C)=O`, the outcome was inactive.

Take `O=C(C(=O)c1ccccc1)c1ccccc1`: the outcome was inactive.

Take `CC[N+](CC)(CC(=O)Nc1c(C)cccc1C)Cc1ccccc1`: the result was inactive.

`CN(C)CCC(c1ccc(Cl)cc1)c1ccccn1` (configuration not stated): the result was inactive.

As to `COc1cc(CNC(=O)CCCC/C=C/C(C)C)ccc1O`, the outcome was inactive.

As to `COc1ccc(C(=O)c2ccccc2O)c(O)c1`, the result was inactive.

On to `CCCCCCCCCCC1CO1` (configuration not stated), for which the outcome was inactive.

`CC(C)CC(=O)CC(C)CC(C)C` (configuration not stated): the AC50 is 34.9 µM (active).

On to `CC(C)C1OCCN1CCOC(=O)NCCCCCCNC(=O)OCCN1CCOC1C(C)C` (configuration not stated), for which the result was inactive.
